This is an account of results in PubChem BioAssay AID588689 (Southern Research Specialized Biocontainment Screening …, 2011).

SMILES strings stand for the structures. The whole screen tested about 340,000 compounds, of which about 1,000 (0.29%) were called active. Rule as the data show it: inconclusive = inhibition above about 29% without an active follow-up result; inactive = below that. A selection follows. Measured potencies and affinities stand elsewhere.

This assay addresses Genome polyprotein (Dengue virus type 2 (strain 16681-PDK53)) (UniProt P29991). Nature of the assay: Dengue-2 NS5 methyltransferase inhibitors, primary screen, biochemical, confirmation dose response (AID 588689). The following applies: Dengue-2 NS5 methyltransferase capping enzyme assay, at 25 µM, stronger effect = higher value.
The mark [1] stands for this setting: measured here: pilot screen replicate inhibition.

Chain of Genome polyprotein (Dengue virus type 2 (strain 16681-PDK53)) (P29991 whole entry, looked up): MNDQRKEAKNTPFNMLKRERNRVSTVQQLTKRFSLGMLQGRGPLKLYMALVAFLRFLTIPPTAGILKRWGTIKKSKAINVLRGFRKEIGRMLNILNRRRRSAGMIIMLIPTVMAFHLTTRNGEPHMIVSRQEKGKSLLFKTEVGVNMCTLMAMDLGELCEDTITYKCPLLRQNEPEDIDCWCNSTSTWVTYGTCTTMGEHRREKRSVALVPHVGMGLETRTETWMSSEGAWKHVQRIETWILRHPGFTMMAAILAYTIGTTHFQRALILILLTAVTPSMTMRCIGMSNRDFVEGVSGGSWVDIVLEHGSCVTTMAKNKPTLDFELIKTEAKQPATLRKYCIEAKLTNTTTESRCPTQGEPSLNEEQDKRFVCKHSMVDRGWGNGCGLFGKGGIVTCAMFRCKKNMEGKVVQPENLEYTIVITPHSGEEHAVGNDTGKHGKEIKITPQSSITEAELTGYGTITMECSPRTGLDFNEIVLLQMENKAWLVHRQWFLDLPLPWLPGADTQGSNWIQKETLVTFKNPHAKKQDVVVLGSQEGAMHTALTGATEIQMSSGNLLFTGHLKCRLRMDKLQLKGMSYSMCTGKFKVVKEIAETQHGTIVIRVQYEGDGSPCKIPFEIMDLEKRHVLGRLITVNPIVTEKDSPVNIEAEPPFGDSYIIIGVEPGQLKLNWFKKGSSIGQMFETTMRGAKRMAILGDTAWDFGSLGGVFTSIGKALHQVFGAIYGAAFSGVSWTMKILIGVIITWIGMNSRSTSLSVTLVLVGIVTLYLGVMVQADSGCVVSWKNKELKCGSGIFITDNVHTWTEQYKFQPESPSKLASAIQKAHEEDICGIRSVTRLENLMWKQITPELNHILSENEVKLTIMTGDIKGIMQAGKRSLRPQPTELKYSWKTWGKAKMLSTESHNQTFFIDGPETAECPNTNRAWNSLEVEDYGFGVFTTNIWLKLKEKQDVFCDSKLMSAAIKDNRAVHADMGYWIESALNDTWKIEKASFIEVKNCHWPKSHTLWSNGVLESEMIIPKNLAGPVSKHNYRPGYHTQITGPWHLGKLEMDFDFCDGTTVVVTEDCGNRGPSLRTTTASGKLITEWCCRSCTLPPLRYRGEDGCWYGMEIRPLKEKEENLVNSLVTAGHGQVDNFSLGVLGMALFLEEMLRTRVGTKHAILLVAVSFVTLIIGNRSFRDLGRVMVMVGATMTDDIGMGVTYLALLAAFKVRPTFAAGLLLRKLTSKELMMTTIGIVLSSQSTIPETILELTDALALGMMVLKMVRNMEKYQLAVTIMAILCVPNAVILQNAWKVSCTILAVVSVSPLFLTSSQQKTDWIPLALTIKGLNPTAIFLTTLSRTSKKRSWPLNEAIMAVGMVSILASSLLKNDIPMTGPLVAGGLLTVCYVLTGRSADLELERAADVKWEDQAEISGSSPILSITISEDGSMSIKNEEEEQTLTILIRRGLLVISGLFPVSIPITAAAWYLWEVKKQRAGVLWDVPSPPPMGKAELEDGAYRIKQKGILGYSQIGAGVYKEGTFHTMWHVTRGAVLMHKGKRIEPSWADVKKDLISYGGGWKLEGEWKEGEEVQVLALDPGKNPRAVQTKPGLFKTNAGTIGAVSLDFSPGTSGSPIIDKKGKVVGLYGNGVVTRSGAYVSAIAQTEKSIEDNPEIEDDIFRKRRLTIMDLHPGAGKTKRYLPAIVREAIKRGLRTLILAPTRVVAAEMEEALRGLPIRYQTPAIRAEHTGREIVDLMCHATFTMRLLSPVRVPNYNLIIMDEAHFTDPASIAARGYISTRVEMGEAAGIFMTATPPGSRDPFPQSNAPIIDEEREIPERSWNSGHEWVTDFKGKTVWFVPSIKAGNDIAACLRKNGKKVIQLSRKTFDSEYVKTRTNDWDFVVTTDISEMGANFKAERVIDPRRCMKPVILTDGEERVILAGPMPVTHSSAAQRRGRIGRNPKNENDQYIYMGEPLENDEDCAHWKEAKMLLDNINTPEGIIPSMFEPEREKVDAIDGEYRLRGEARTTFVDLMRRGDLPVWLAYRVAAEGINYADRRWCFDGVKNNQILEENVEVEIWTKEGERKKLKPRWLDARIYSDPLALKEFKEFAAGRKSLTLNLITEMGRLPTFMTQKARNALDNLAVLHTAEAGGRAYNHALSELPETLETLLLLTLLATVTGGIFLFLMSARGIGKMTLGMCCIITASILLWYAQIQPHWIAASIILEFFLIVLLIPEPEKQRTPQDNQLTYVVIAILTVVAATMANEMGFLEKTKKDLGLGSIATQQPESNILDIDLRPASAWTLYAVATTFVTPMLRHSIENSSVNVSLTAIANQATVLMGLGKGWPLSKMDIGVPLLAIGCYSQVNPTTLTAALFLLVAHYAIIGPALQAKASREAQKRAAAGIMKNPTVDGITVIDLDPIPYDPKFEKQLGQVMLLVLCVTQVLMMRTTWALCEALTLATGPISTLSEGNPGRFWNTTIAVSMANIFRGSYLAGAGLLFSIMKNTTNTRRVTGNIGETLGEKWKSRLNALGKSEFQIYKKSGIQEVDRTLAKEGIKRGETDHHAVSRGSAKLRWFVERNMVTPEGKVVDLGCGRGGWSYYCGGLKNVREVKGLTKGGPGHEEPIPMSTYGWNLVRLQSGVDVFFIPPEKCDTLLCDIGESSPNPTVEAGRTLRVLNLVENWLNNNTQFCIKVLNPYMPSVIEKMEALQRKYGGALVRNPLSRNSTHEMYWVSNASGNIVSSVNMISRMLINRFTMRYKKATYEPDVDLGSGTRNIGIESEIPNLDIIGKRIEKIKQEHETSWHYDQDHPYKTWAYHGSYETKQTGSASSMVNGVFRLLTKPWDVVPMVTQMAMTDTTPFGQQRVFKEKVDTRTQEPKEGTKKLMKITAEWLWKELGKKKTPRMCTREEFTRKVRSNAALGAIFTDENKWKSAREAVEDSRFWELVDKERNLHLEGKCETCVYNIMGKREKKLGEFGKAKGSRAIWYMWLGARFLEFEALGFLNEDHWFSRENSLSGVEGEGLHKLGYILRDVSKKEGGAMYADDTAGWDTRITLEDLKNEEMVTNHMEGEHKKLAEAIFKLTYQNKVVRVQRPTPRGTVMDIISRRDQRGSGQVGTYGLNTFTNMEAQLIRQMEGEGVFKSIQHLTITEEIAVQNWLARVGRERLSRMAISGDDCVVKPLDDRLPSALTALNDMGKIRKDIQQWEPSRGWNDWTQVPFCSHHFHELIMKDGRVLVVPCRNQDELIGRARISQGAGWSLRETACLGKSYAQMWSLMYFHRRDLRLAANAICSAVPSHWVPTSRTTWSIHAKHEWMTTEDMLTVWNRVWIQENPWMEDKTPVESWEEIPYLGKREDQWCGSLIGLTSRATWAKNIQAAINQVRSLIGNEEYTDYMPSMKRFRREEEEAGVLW

As usually defined, the inhibition is the relative decrease from the control value, in per cent. Turning to `NC(=O)CC(NC(=O)c1ccccc1)c1ccc(NCCCN2CCCC2=O)c([N+](=O)[O-])c1` (stereo not given), the inhibition is -0.79% (inactive).

Turning to `CO[C@H]1/C=C/O[C@@]2(C)Oc3c(C)c(O)c4c(O)c(c(C=NN5CCN(C)CC5)c(O)c4c3C2=O)NC(=O)/C(C)=C\C=C\[C@H](C)[C@H](O)[C@@H](C)[C@@H](O)[C@@H](C)[C@H](OC(C)=O)[C@@H]1C`, the inhibition was 6.59% (inactive).

`CO[C@H]1C=CO[C@@]2(C)Oc3c(C)c(O)c4c(O)c(c(C=NN5CCN(C)CC5)c(O)c4c3C2=O)NC(=O)C(C)=CC=C[C@H](C)[C@H](O)[C@@H](C)[C@@H](O)[C@@H](C)[C@H](OC(C)=O)[C@@H]1C`: the inhibition is -3.66% (inactive).

In the case of `C=CCOc1ccc(/C=N/NC(=O)C(C)Sc2ccccn2)cc1OC` (stereo not given), the inhibition was -7.22% (inactive).

As to `Cc1ccc(S(=O)(=O)N(C)C)cc1NC(=O)COC(=O)C1(c2ccccc2)CC1`, the inhibition is -4.44% (inactive).

Consider `O=[N+]([O-])c1cccc(S(=O)(=O)Nc2ccc(S(=O)(=O)Nc3nccs3)cc2)c1`, for which the inhibition was -3.24% (inactive).

Turning to `O=[N+]([O-])c1ccccc1S(=O)(=O)Nc1ccc(S(=O)(=O)Nc2nccs2)cc1`, the inhibition is 3.56% (inactive).

With `C/C(=N\NC(=O)c1cc(C)nc2ccccc12)c1ccccn1`, the inhibition was -2.29% (inactive).

Regarding `CC(=O)NC1=NN(C(C)=O)C(c2ccc(C(C)C)cc2)S1` (stereo not given), the inhibition is 0.65% (inactive).

In the case of `COc1ccc(O)c(C(=O)c2cc(SCC(=O)O)c3nc4sc5c(c4c(=O)n3c2)CCCC5)c1`, the inhibition is 69.1% (inactive).

For the compound `O=C(O)CSc1cc(C(=O)c2ccccc2O)cn2c(=O)c3c(-c4ccccc4)csc3nc12`, the inhibition is 36.4% (inactive).

Regarding `CCc1cc(C(=O)N(Cc2ccccc2)c2c(N)n(CCOC)c(=O)[nH]c2=O)sc1C`, the inhibition was -5.81% (inactive).

For the compound `CC(/C=C1\SC(=S)N(NC(=O)c2ccccc2C)C1=O)=C\c1ccccc1`, the inhibition was 2.21% (inactive).

Turning to `CC(/C=C1\SC(=S)N(NC(=O)c2ccc(O)cc2)C1=O)=C\c1ccccc1`, the inhibition was 2.55% (inactive).

For the compound `CC(/C=C1\SC(=S)N(NC(=O)c2ccc(C)cc2)C1=O)=C\c1ccccc1`, the inhibition is -6.45% (inactive).

In the case of `CC(/C=C1\SC(=S)N(NC(=O)c2cccc(O)c2)C1=O)=C\c1ccccc1`, the inhibition was -2.56% (inactive).

As for `COc1ccc([C@H]2/C=C\CN(S(=O)(=O)c3ccc(C)cc3)[C@@H](C)C(=O)N2Cc2ccc(F)cc2)cc1`, the inhibition is -6.14% (inactive).

Consider `CC1CCCCN1CCCNC(=O)CN1C(=O)CSc2ccc(S(=O)(=O)N3CCOCC3)cc21` (stereo not given), for which the inhibition is 0.89% (inactive).

In the case of `Cc1ccnc(SCC(=O)N2CCC(C(N)=O)CC2)n1`, the inhibition is 5.18% (inactive).

Consider `O=C1CSCC(=O)N1Cc1ccc(Cl)c(Cl)c1`, for which the inhibition is 1.96% (inactive).

Consider `CCC(Oc1ccccc1)C(=O)NCCOC` (stereo not given), for which the inhibition was -3.68% (inactive).

Consider `CCOC(=O)c1c(/N=C/c2cc(OC)cc([N+](=O)[O-])c2O)sc(C)c1C`, for which the inhibition was -0.36% (inactive).

With `CCOC(=O)c1c(/N=C/c2cccc([N+](=O)[O-])c2O)sc2c1CCC2`, the inhibition was 25.2% (inactive).

Take `O=C(CCC(=O)c1ccc(F)cc1)Nc1cc(Cl)cc(Cl)c1`: the inhibition was -2.06% (inactive).

For `CCCc1cc(C(=O)Cc2ccc(C(=O)OCC)o2)c(O)cc1O`, the inhibition is -23.9% (inactive).

Take `CCOC(=O)c1ccc(CC(=O)c2ccc(O)cc2O)o1`: the inhibition was -4.07% (inactive).

For `Nc1ccc(C(=O)N/N=C/c2cn(Cc3ccccc3F)c3ccccc23)cc1`, the inhibition is -1.3% (inactive).

As for `O=C(O)c1ccc(N/N=C/c2cn(Cc3ccc(F)cc3)c3ccccc23)cc1`, the inhibition was 9.41% (inactive).

Take `COc1ccc(OCC(O)CN2CCOCC2)cc1` (stereo not given): the inhibition was 7.33% (inactive).

Regarding `Cc1ccc[n+](-c2[nH]c(=O)sc2/C=N/N=C(\[O-])c2cccnc2)c1`, the inhibition is 7.25% (inactive).

Take `Cc1ccc(NS(=O)(=O)c2ccc(NS(=O)(=O)c3cccs3)cc2)cc1`: the inhibition was -2.07% (inactive).

`Cc1ccc(NS(=O)(=O)c2cccs2)nc1`: the inhibition was -0.32% (inactive).

Regarding `O=C(C[n+]1ccn(CCCNP2(=O)C=C(c3ccccc3)OC(c3ccccc3)=C2)c1)c1cccs1`, the inhibition was 6.89% (inactive).

Regarding `Cc1cccc(COCC(Cc2ccccc2)N2CCN(C(=O)c3cccc(C)c3)CCC2=O)c1` (stereo not given), the inhibition is -1.6% (inactive).

`COc1ccc(-c2noc(CCC(=O)N3CCN(c4ccccc4C)CC3)n2)cc1`: the inhibition was -3.97% (inactive). Further, the inhibition under setting [1] was -0.01%.

As to `O=C(O)c1cc(O)c2c(c1)C(=O)c1cccc(O)c1C2=O`, the inhibition is 5.97% (inactive).

Turning to `COc1cccc2c1-c1c(O)cccc1C2=O`, the inhibition was 9.88% (inactive). Moreover, the inhibition under setting [1] worked out at 6.38%.

Regarding `Nc1ncn(C(=S)Nc2ccccc2)n1`, the inhibition is 5.4% (inactive).

In the case of `COc1cccc(-c2nnc(Nc3nc4c(F)cccc4s3)o2)c1`, the inhibition was 3.39% (inactive).

Regarding `COc1cc(OC)cc(-c2nnc(Nc3nc4c(F)cccc4s3)o2)c1`, the inhibition is 0% (inactive).

Regarding `Cc1nc2cc(N3CCOCC3)c(NC(=O)C3CC3)cc2c(=O)n1Cc1ccccc1`, the inhibition was 0% (inactive).

For `O=S1(=O)N=C(SCCO)c2ccccc21`, the inhibition was 1.39% (inactive).

As to `O=C(CSC1=NS(=O)(=O)c2ccccc21)Nc1ccccc1`, the inhibition was 25.7% (inactive).

Regarding `COc1cccc(CNS(=O)(=O)c2cc3c4c(c2)CCN4C(=O)CC3)c1`, the inhibition was -2.16% (inactive).

On to `CNC(=S)Nc1cc(C)ccc1OC(F)F`, for which the inhibition was -3.09% (inactive).

Turning to `CCOC(=O)c1c(-c2cccc3ccccc23)csc1NC(=O)C1C2CCC(O2)C1C(=O)O` (stereo not given), the inhibition is 2.56% (inactive).

Regarding `CCOC(=O)c1c(NC(=O)C2C3CCC(O3)C2C(=O)O)sc2c1CCCC2` (stereo not given), the inhibition was -0.74% (inactive).

On to `CCOC(=O)c1c(NC(=O)C2C3CCC(O3)C2C(=O)O)sc(C)c1-c1ccc(C)cc1` (stereo not given), for which the inhibition was 16.7% (inactive).

Regarding `COC(=O)c1c(-c2ccc(C(C)(C)C)cc2)csc1NC(=O)C1C2CCC(O2)C1C(=O)O` (stereo not given), the inhibition is 10.8% (inactive).

As for `O=C(Nc1nc2n(n1)C(c1ccc(F)cc1)CC(c1ccccc1)N2)c1ccco1` (stereo not given), the inhibition is -3.83% (inactive).

Regarding `Cc1ccc2c(ccc[n+]2CC(=O)c2ccccc2)c1`, the inhibition is -3.89% (inactive).

`O=C(C1CCN(S(=O)(=O)c2ccccc2)CC1)N1CCN(c2ccccc2F)CC1`: the inhibition was -3.69% (inactive).

Consider `COc1cc(OC)c(N2CC(C(=O)NCCC3=CCCCC3)CC2=O)cc1Cl` (stereo not given), for which the inhibition was -2.95% (inactive).
